Screening data (PubChem BioAssay)
The entries come from a sample that favours hits as a whole.
MgrA-DNA mod: modulators of Staphylococcus aureus MgrA DNA binding; fluorescence polarization; inhibition, % (no concentration beside the values); 84,000 compounds, 0.13% hits; AID 602314; in the data active = inhibition above about 30%, passing the limit was not always enough;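 note: 0% = protein plus DNA without compound and 100% = DNA alone without protein; higher means less MgrA bound to DNA so lower polarization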
An asterisk follows results filed as active.

SMILES	MgrA-DNA mod
CN(Cc1ccccc1)c1nnc(NC(=O)c2cc(-c3ccc(Br)cc3)on2)s1	1
CCC(C(=O)NC(C)c1ccc2c(c1)OCO2)c1ccccc1 (stereo not given)	-3
O=C(CSc1nnc(-c2ccoc2)c(-c2ccoc2)n1)c1ccc(-c2ccccc2)cc1	71*
COC(=O)c1cc(C(=O)OC)c(C(=O)OC)cc1C(=O)OC	-3
O=C(CSc1nnc(-c2ccoc2)c(-c2ccoc2)n1)c1ccc(N2CCCC2=O)cc1	42
CSC1=NC2(CC(c3cccs3)c3ccc(O)c(O)c3O2)CC(C)(C)N1 (stereo not given)	12
COc1ccc(OCCn2c(NC(=O)c3ccccc3Cl)nc3ccccc32)cc1	2
Cc1cccc(N2C(=O)CNC2=S)c1	0
c1nc(N2CCOCC2)c2sccc2n1	-2
O=C(CCN1CCCCC1)N/N=C/c1cccnc1	5
CC(C)c1ccc(OC(=O)C(C)N2C(=O)c3ccccc3C2=O)cc1 (stereo not given)	-1
O=C(/C=C/Nc1ccccc1C(F)(F)F)c1ccco1	93*
CCOC(=O)C1=C(C)OC(N)=C(C#N)C1c1c(Cl)cccc1Cl (stereo not given)	-2
CCC1CCc2nc3sc(C(=O)Nc4ccccc4C(F)(F)F)c(N)c3cc2C1 (stereo not given)	3
COc1cc(/C=C2/C(=O)N(c3ccc(F)cc3)N=C2C)ccc1OCc1ccc(F)cc1	2
Cn1c(SCC(=O)c2ccc(F)cc2)nnc1-c1ccco1	-4
COc1cccc2cc(C(N)=O)c(=Nc3cc(C(F)(F)F)ccc3Cl)oc12	0
Cc1nc(C(F)(F)F)ccc1NC(=O)NCCNc1nccc(C(F)(F)F)n1	-2
Nc1ccc(N2CCCC2)cc1	57*
COc1ccc(C(=O)CSc2nnc(-c3ccco3)c(-c3ccco3)n2)cc1	51*
S=C(NCc1ccco1)Nc1ccc2nc(-c3ccccn3)c(-c3ccccn3)nc2c1	-3
N#Cc1ccccc1Sc1ccccc1C(=O)NC(Cc1ccccc1)C(N)=O (stereo not given)	1
CC(C)(C)S(=O)(=O)CC#N	-2
CCc1ccc(-c2nn(-c3ccccc3)cc2/C=C2\SC(=S)NC2=O)cc1	1
COc1cc(C(=O)N2c3ccccc3C(Nc3ccccc3)CC2C)cc(OC)c1OC (stereo not given)	-2
N#CC(C#N)=C(N)/C(C#N)=C/c1ccco1	1
O=c1onc(-c2c(F)cccc2F)n1-c1cccnc1	0
C=C(C)C1Cc2cc(/C=C/C(=O)O)c(O)cc2O1 (stereo not given)	54*
